Chronic BCR inh: chronic active BCR signaling inhibition; ABC-DLBCL IkBa-CBG/CBR reporter, luminescence ratio, 4 h; Potency, µM (titrated, usually from 46.1 µM), for inactives: at the top dose activity change, negative = inhibition, hits mostly inhibitors; 0.05% of 340,000 active; active = well fitted inhibition curve with a large enough effect in the signal ratio, with a control signal flat, not every such curve was filed as active; inconclusive = small, poorly fitted or top-dose-only effect, or effect the other way, or a change in a side signal; the % refers to the signal ratio;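 note: potency is the fitted concentration of half-maximal effect; plate controls were basal doxycycline-induced cells for no effect and cells given 10 µM MG132 for full effect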
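Concentration-response series (up to 46 uM) were applied to TMD8 dual-reporter cells for 4 h at 37C with doxycycline. Green/red ratio, after filter-overlap correction, defined %Activity; red signal alone was normalised to basal cells and zero luminescence.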
DT40 TDP1 CPT: growth inhibition of DT40 Tdp1-/-;hTDP1 cells with camptothecin (screen for TDP1 inhibitors). chicken DT40 Tdp1-/-;hTDP1 cells + 20 nM CPT, ATP luminescence, 48 h. Potency, µM (titrated, usually from 46.2 µM), for the others: at the highest dose activity change, negative = growth inhibition, hits mostly inhibitors. 12% of 420,000 active; note: potency is the fitted concentration of half-maximal effect; % is set by controls: 0 for no effect and ±100 for the full control effect; nearly all actives have a fitted effect of over 55% in size
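Cell growth measured by CellTiter-Glo luminescence after a minimum 48 h, 37 C compound exposure with 20 nM CPT in Tdp1-knockout DT40 cells stably expressing hTDP1, seeded 400/well; qHTS titration format.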
IL-1B inflam inh: inflammasome signaling inhibition, IL-1 beta readout; AID 743279; activity change, % at 57.5 µM; THP-1 LPS/ATP IL-1B secretion, AlphaLISA, 16 h; hits give low values; 4.7% of 360,000 active; in the data active = activity change below about -50%; inconclusive = mostly about -30% to -49%; note: % is set by controls: 0 for no effect and ±100 for the full control effect
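Secreted IL-1B measured by AlphaLISA bead assay after 16 h compound exposure of THP-1 cells; compounds (final up to 57.5 uM) added 1 h before LPS (250 ng/mL) and ATP (1.25 mM) stimulation; lower signal means less secretion.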
SW480 rerep: DNA re-replication induction in SW480 cells; SW480 DNA re-replication, Hoechst DNA content imaging, 48 h; Potency, µM (titrated, usually from 46.1 µM), inactives show at the top dose re-replication activation, hits mostly activators; 1.8% of 340,000 active; AID 624297; note: potency is the fitted concentration of half-maximal effect; % of control where 0% means no effect; nearly all actives have a fitted effect of over 55% in size
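First, 250 cells per well were seeded. Next, compound or vehicle (23 nL) was pinned in, plates sat 48 hr at 37 C. Finally Hoechst was added for 40 min before fluorescence scanning.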
DT40 TDP1 no CPT: qHTS for Inhibitors of human tyrosyl-DNA phosphodiesterase 1 (TDP1): qHTS in cells in absence of CPT; DT40 Tdp1-/- hTDP1 cells, no CPT, ATP luminescence, 48 h; Potency, µM (top dose mostly 46.2 µM), for the others: top-dose activity change, negative = growth inhibition, usual class: inhibitors; 15% of 420,000 active; AID 686978, 2013; note: potency is the fitted concentration of half-maximal effect; % is set by controls: 0 for no effect and ±100 for the full control effect; nearly all actives have a fitted effect of over 55% in size
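Chicken DT40 Tdp1-/- cells stably complemented with human TDP1 were seeded at 400 cells/well with DMSO in place of 20 nM camptothecin. After compound pinning, cells grew at least 48 hr at 37 °C; viability read by CellTiter-Glo luminescence.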
MCF10A rerep: inducers of DNA re-replication in MCF 10A breast cells; MCF 10A DNA re-replication, Hoechst nuclear intensity, 48 h; Potency, µM (highest dose often 46.1 µM), for the others: at the top dose activity, positive = re-replication, hits mostly activators; 2.9% of 350,000 active; AID 624296; note: potency is the fitted concentration of half-maximal effect; % of control where 0% means no effect; nearly all actives have a fitted effect of over 50% in size
* hit, by the source's call; i = inactive; ? = inconclusive; nt = no result shown; ! = not confirmed by another sample; [ ] = remark or other dose. Sampled rows, rich in hits. Any-hit rate of the full collection: about 19%. Unless noted, calls come from the whole dose curve; as a rule, active = well fitted curve in the direction sought with a large enough effect; inconclusive = small, poorly fitted or top-dose-only effect, or another doubt; inactive = no such curve, though single readings can be large; an effect the other way counts as inactive or inconclusive.

SMILES	Chronic BCR inh	DT40 TDP1 CPT	IL-1B inflam inh	SW480 rerep	DT40 TDP1 no CPT	MCF10A rerep
Cc1cccc(CNC(=O)c2cnn(-c3nccc(-c4ccccc4F)n3)c2C)n1	nt	8%[9.04 µM]	nt	nt	-1%	nt
CCOC(=O)c1nnn(-c2nonc2-n2cccc2)c1CCl	3%	4.6µM*	-117*	?	6.5µM*	?
O=C1CC(SC(=S)C2CCCC2=O)C(=O)N1 (centres undefined)	nt	?	-6	nt	?	nt
CCN(CC)CCCNC(=O)c1ccc(S(=O)(=O)Nc2ccc(C)c(C)c2)cc1	5%	?	-4	-7%	16µM*	?
C[C@@H](c1ccccc1)N1C[C@H](COCc2ccccc2)Oc2cc(N3CC[C@@H](O)C3)ccc2S1(=O)=O	nt	?	19	nt	?	nt
COc1cc(C(=O)O)c([N+](=O)[O-])c(OC)c1OC	-2%	0%	-3	-9%	10%	2%
COC(=O)C(C(C)=O)C1=C/C(=N\S(=O)(=O)c2ccc(C)cc2)c2ccccc2C1=O (centres undefined)	?	3.5µM*	16	?	10µM*	?
C[C@H](CO)N1C[C@H](C)[C@@H](CN(C)S(=O)(=O)c2ccc(F)cc2)Oc2ccc(NC(=O)Nc3ccccc3)cc2C1=O	1%	?	0	3%	15µM*	1%
Cc1ccc(C(C)C)c(OCc2ccc(C(=O)N/N=C/c3cccc(O)c3O)cc2)c1	-12%	3.7µM*	74	?	5.2µM*	?
O=C1Nc2ccc([N+](=O)[O-])cc2OC1CCN1CCN(Cc2ccccc2)CC1 (centres undefined)	5%	-19%	-1	1%	?	-25%
O=C(NCCN1CCCCC1)c1cc(Cl)ccc1Cl	3%	3%	6	-4%	-2%	-2%
COc1ccccc1[C@H]1C(c2ccc(F)cc2)=NN(c2ccccc2)[C@@H]1CO	?	18µM*	-13	3.7µM*	?	?
COc1ccc(/C=C/C(=O)NC(=S)NNC(=O)c2c(-c3ccccc3)noc2C)cc1	6%	?	9	6%	26µM*	-6%
COc1cccc(C(c2sc3nc(-c4ccco4)nn3c2O)N2CCN(C)CC2)c1 (centres undefined)	0%	0%	nt	nt	-19%	nt
Nc1cc(S(=O)(=O)N2CCCCC2)ccc1Oc1ccc(Cl)cc1	10%	?	-14	-8%	8.2µM*	?
CCCCNc1ncnc2oc(-c3ccco3)c(-c3ccco3)c12	nt	6.3µM*	nt	nt	6.3µM*	nt
CCCCc1ccc(S(=O)(=O)N/N=C(/C)c2ccncc2)cc1	-2%	16µM*	i	-3%	?	7%
Cc1ccc(NC(=O)CSc2nncn2C)c(C)c1	nt	-22%	nt	nt	-15%	nt
COC(=O)N1CCC2(CCN(C(=O)Nc3ccc(OC)cc3)CC2)CC1	nt	6%	nt	nt	-13%	nt
COCC(=O)Nc1cc(C(=O)N2CC3CCC2C3)c2c(c1)nc(-c1ccncc1)n2C (centres undefined)	nt	9%[9.04 µM]	nt	nt	-4%	nt
CCCOc1ccc(NC(=O)CC2C(=O)N(c3ccccc3)C(=O)N2Cc2ccc(F)cc2)cc1 (centres undefined)	nt	16µM*	nt	nt	21µM*	nt
COc1ccc(-n2c(SCC(=O)Nc3nccs3)nnc2-c2ccc(Cl)cc2)cc1	nt	-25%	-12	1%	4%	4%
CC1(C)C(=O)N(CC(=O)Nc2ccc(OC(F)(F)F)cc2)c2ccccc21	nt	-27%	nt	nt	?	nt
O=C(NCCO)c1ccc(Oc2ccc(C(F)(F)F)cc2[N+](=O)[O-])cc1	?	-23%	-2	-137%	?	-1%
CC(C)Sc1nc2c(c(=O)[nH]c(=O)n2C)n1Cc1ccc(Cl)cc1	-1%	?	-7	-2%	26µM*	5%
SMILES	Chronic BCR inh	DT40 TDP1 CPT	IL-1B inflam inh	SW480 rerep	DT40 TDP1 no CPT	MCF10A rerep
O=C1NC[C@H](CCCCN2CCN(Cc3ccccc3)C(=O)C2=O)N(CCC2CCCCC2)C1=O	nt	2%	-1	nt	-20%	nt
COc1cc(CN2C[C@@H](CO)O[C@@H](n3cnc4c(NC5CCCC5)ncnc43)C2)cc(OC)c1OC	nt	-7%	-9	nt	?	nt
CCCC(=O)Nc1nc(-c2ccc(Cl)s2)cs1	?	16µM*	0	28%	5.8µM*	?
CC(=NNC(=S)N1CC2CCC(CC2)C1)c1cnccn1	nt	-113%	-107*	?	-116%	?
O=C(Nc1scc(-c2ccccc2)c1C(=O)O)c1ccccc1F	?	-18%	-14	-6%	-5%	-5%
COc1ccc2c(c1)O/C(=C\c1ccco1)C2=O	?	6%	-17	1%	-14%	?
CCOC(=O)c1ccc2ncc(C(=O)OCC)c(Nc3ccc(N4CCOCC4)cc3)c2c1	-9%	10µM*	-7	?	6.5µM*	13%
Cc1ccccc1NC(=O)CN1C(=O)N/C(=C\c2ccccc2OCc2ccc(C(=O)O)cc2)C1=O	?	2%	5	5%	1%	2%
CCN(C(=O)COC(=O)c1cccc2ccccc12)c1c(N)n(Cc2ccccc2)c(=O)[nH]c1=O	nt	-20%	?	-18%	0%	16%
CSCCC(NC(=O)c1ccco1)C(=O)Nc1ccncc1 (centres undefined)	-1%	3%	19	2%	2%	1%
COc1ccc(NC(=O)C2COc3ccccc3C2)cc1Cl (centres undefined)	nt	18µM*	nt	nt	16µM*	nt
COc1ccc(-c2ccc(C(=O)Nc3cccc(NS(C)(=O)=O)c3)c3occc23)c(C)c1	nt	16µM*	-10	nt	?	nt
Cc1ccccc1OCc1nnc(SCc2cc(=O)c3cc(F)ccc3[nH]2)n1C	nt	13µM*	nt	nt	12µM*	nt
Cc1ccc(-c2nnc(C3CCN(S(=O)(=O)c4ccc(C)c(C)c4)CC3)o2)cc1	nt	?	nt	nt	26µM*	nt
CCOC(=O)Nc1nc(-c2ccccc2)c(C(=O)c2ccccc2)s1	?	0.58µM*	46	0.92µM*	0.65µM*	1.2µM*
O=C(NC1CCCCCC1)c1ccc2c(c1)sc1nc(-c3ccc(F)cc3)cn12	nt	?	nt	nt	6.5µM*	nt
COc1ccccc1NC(=O)c1ccc(N2CC3CC(C2)c2cccc(=O)n2C3)c(NC(=O)c2ccncc2)c1 (centres undefined)	0%	6%	-13	2%	-26%	1%
O=C(Nc1ccccc1N1CCCCC1)C1CCN(C(=O)c2ccc(Cl)cc2)CC1	?	23µM*	-72*	10%	?	?
COc1c(N2CCN(C(=S)Nc3ccc(F)cc3)C(C)C2)c(F)cc2c(=O)c(C(=O)O)cn(C3CC3)c12 (centres undefined)	4%	-3%	-27	3%	-23%	-4%
CC(=O)N1CCc2c(sc3c2c(=O)n(Cc2ccccc2)c(=O)n3Cc2ccc(C)cc2)C1	nt	-6%	nt	nt	19%	nt
